Bioassay records: PubChem BioAssay, Sanford-Burnham Center for Chemical Genomics
KKLEB cytotox = cytotoxicity in KKLEB CF airway cells, primary screen, cytotoxicity control for CF NF-kB inhibitor project, cell-based, uHTS, fluorescence assay plates; activity change (cytotoxicity), % at 5 µM; KKLEB CF airway cells viability, ATPlite luminescence, overnight; stronger effect = lower value; cells stimulated with P. aeruginosa culture filtrate; actives 0.36% (n = 360,000);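 active = corrected activity change at or below -50% at 5 µM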
TROY signal inh = inhibitors of TROY-driven NF-kB signaling, primary screen, Q293 LMP1-TROYcd cells, NF-kB luciferase, uHTS. Q293 LMP1-TROYcd NF-kB luciferase reporter, 4 h. inhibition, % at 10 µM. actives 0.98% (n = 360,000). AID 1347056, 2019;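 active = compounds whose plate-normalised and pattern-corrected inhibition of the luciferase reporter signal at the single screening dose is 50% or more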
HIF-2a inh = HIF-2a reporter inhibitors, primary screen, luminescence, 786-0 RCC cells | 786-0 RCC cells HIF-2a reporter, luciferase luminescence, overnight | inhibition, % at 18.8 µM | actives 0.72% (n = 360,000) | AID 624352, 2012;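 active = inhibition of the luminescence signal of 40% or more relative to plate controls, in a single-dose primary screen at 18.75 µM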
TWEAK-Fn14 inh = inhibitors of TWEAK-Fn14 signaling, primary screen, luciferase reporter cells, uHTS; TWEAK-stimulated Fn14 reporter cells, luciferase luminescence, 8 h; inhibition, % at 10 µM; actives 2% (n = 360,000); AID 1159606, 2016; in the data active = inhibition above about 50%
CF NFkB block = inhibitors of PAF-induced NF-kB signaling, primary screen, cell-based, GFP fluorescence, uHTS. actives 0.86% (n = 360,000). KKLEB NF-kB-GFP reporter, GFP fluorescence overnight. inhibition, % at 5 µM;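 active = at least 50% inhibition at 5 µM, scaled per plate between neutral and stimulator controls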;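 also: PAF is a Pseudomonas aeruginosa culture filtrate used as stimulus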
Peg3 prom inh-1 = Peg3 promoter-driven luciferase inhibitors, primary screen, cell-based, HeLa, luciferase luminescence | HeLa PEG-Prom luciferase reporter, overnight | inhibition, % at 20 µM | actives 1.7% (n = 360,000);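 active = inhibition of at least 50% at 20 µM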
Peg3 prom inh-2 = Peg3 promoter reporter inhibitors, retest, confirmation, cell-based, HeLa, luciferase reporter, single concentration. shares compounds with Peg3 prom inh-1. HeLa PEG-Prom luciferase reporter, luminescence, overnight. inhibition, % at 20 µM. actives 84% (n = 1,300). AID 602417, 2012;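 active = at 20 µM dose, 40% or more inhibition averaged across four replicates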
Mdm2 MdmX conf = retested Mdm2-MdmX interaction blockers, confirmation, cell-based, luminescence, single concentration, set 2 | AID 504601, 2011 | actives 99% (n = 740) | shares compounds with HIF-2a inh | inhibition, % at 8 µM | SaOS-2 split-luciferase Mdm2/MdmX complementation;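 active = mean inhibition of the luminescence signal across two replicates at or above 26 percent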
Target sequence (O15151 whole entry, looked up): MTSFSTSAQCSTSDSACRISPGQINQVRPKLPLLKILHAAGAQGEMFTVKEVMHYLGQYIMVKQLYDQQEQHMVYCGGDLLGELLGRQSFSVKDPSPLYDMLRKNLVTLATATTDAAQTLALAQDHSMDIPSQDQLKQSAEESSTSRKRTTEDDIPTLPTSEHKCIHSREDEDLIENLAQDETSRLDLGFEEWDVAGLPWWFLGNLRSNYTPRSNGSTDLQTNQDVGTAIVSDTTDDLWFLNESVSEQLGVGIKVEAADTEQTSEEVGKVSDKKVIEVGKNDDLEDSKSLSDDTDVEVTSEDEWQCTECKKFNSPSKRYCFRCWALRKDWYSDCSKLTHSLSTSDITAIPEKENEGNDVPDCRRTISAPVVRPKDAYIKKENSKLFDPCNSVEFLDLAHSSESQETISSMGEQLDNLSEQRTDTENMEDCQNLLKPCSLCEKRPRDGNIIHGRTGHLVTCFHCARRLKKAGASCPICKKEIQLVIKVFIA
Target sequence (Q00987 whole entry, looked up): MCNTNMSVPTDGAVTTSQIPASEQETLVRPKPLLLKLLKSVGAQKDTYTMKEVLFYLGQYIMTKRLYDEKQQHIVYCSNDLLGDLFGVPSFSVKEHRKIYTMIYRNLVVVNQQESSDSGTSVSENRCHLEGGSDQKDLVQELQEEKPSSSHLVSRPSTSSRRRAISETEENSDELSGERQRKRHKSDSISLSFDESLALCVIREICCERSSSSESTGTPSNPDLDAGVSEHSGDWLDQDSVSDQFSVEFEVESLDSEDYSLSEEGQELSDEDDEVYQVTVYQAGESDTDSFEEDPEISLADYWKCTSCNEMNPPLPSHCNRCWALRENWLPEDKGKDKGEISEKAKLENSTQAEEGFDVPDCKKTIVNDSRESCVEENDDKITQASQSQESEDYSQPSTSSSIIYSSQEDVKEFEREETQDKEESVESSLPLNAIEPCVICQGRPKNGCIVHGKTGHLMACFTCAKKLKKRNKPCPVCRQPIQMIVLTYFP
HIF-2a inh conf = HIF-2a reporter inhibitor retest, confirmation, luminescence, 786-0 RCC cells. inhibition, % at 18.8 µM. HIF-2a luciferase reporter luminescence, overnight. shares compounds with HIF-2a inh. AID 651580, 2012. actives 56% (n = 1,800);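 active = mean inhibition across four replicates of at least 40 percent at the single tested concentration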
HIF-1a counter = HIF-1a luciferase reporter signal reduction – MiaPaCa-2 cells, single concentration, counter-screen for HIF-2a inhibitor project, confirmation; shares compounds with HIF-2a inh; MiaPaCa-2 HIF-1a luciferase reporter, desferoxamine, overnight; inhibition, % at 18.8 µM; actives 72% (n = 1,800);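 active = mean inhibition of the reporter signal across four replicates at the single tested dose of 50% or more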
Of the large screens only hits and unclear results are named; the others gave an inactive call (follow-up assays come after a bar, where shown). Compounds with a hit are over-represented: about 4% of the library has one in this group of screens.

COc1ccc(-c2cc(C(F)(F)F)n3nc(C(=O)Nc4cc(C)on4)cc3n2)cc1OC	none
CN(C)CCNc1ncnc2c1sc1nc(N3CCOCC3)c3c(c12)CC(C)(C)SC3	HIF-2a inh 54, Peg3 prom inh-1 81 | Peg3 prom inh-2 94 | HIF-2a inh conf inactive | HIF-1a counter 80
Cn1c(=O)c2[nH]c(C(O)c3ccc(Cl)cc3)nc2n(C)c1=O (centres undefined)	none
CNC(=S)SCCOc1ccccc1	none
COc1cc(C(=O)/C=C/c2cccnc2)c([N+](=O)[O-])cc1OC	HIF-2a inh 89, Peg3 prom inh-1 69 | Peg3 prom inh-2 96 | HIF-2a inh conf 73 | HIF-1a counter 96
CC(=O)c1c(NCCc2ccccc2)nc(=S)n(-c2ccccc2)c1C	HIF-2a inh 92, Peg3 prom inh-1 101 | Peg3 prom inh-2 99 | HIF-2a inh conf inactive | HIF-1a counter inactive
O=C(Nc1ccc(N2CCN(C(=O)c3ccccc3)CC2)cc1)c1ccc(Br)o1	none
O=[N+]([O-])c1ccc(-c2ccc(/C=N/Nc3nc(NCc4ccccc4)nc(N4CCOCC4)n3)o2)cc1	KKLEB cytotox -90, HIF-2a inh 59, CF NFkB block 51, Peg3 prom inh-1 99 | Peg3 prom inh-2 80 | Mdm2 MdmX conf 102 | HIF-2a inh conf inactive | HIF-1a counter inactive
C/C=C1\NC(=O)[C@H](C)NC(=O)[C@@H](NC(=O)[C@@H](Cc2ccc(O)cc2)NC(=O)[C@@H](NC(=O)/C(C)=C/C)C(C)C)[C@@H](C)OC(=O)[C@H](CCCCc2ccc(O)cc2)NC(=O)[C@@H](CCC(=O)O)NC1=O	none
CC(C)(C)C(=O)Nc1ccc(NC(=O)c2ccco2)nc1	TROY signal inh 85, HIF-2a inh 90, TWEAK-Fn14 inh 104, Peg3 prom inh-1 108 | Peg3 prom inh-2 92 | Mdm2 MdmX conf 98 | HIF-2a inh conf 96 | HIF-1a counter 96
CC(C)Oc1ccc(CNC(=O)Cn2ccc3cc(S(=O)(=O)N4CCCC4)ccc32)cc1	none
COc1ccc(/C=C/c2nc3ccccc3n2C)cc1	KKLEB cytotox -53, HIF-2a inh 49, TWEAK-Fn14 inh 76, Peg3 prom inh-1 68 | Peg3 prom inh-2 78 | HIF-2a inh conf 89 | HIF-1a counter 91
CCOC(=O)c1c(C)oc2c(F)c(F)c(F)c(F)c2c1=O	HIF-2a inh 64, Peg3 prom inh-1 105 | Peg3 prom inh-2 99 | HIF-2a inh conf 66 | HIF-1a counter 100
COc1ccc(C(=O)Nc2nc3ccccc3s2)c(OC)c1	KKLEB cytotox -88, TROY signal inh 85, HIF-2a inh 92, TWEAK-Fn14 inh 105, Peg3 prom inh-1 107 | Peg3 prom inh-2 99 | Mdm2 MdmX conf 97
Cc1cnc(NC(=O)c2ccc3c(c2)OCCO3)s1	KKLEB cytotox -58, TROY signal inh 85, HIF-2a inh 77, TWEAK-Fn14 inh 103, Peg3 prom inh-1 87 | Peg3 prom inh-2 81 | HIF-2a inh conf 90 | HIF-1a counter 80
C/C(=N/NC(=O)c1cc(C2CC2)[nH]n1)c1cccs1	HIF-2a inh 49, TWEAK-Fn14 inh 89, Peg3 prom inh-1 63 | Peg3 prom inh-2 47 | HIF-2a inh conf 67 | HIF-1a counter inactive
CC(=O)Nc1ccc(OS(=O)(=O)c2ccccc2C)cc1	none
C#CCNC(=O)C1=C[C@H](c2csc3ccccc23)C[C@H](OCc2ccc(CO)cc2)O1	none
Nc1ccc2c(c1)OC1(CCCC1)O2	TROY signal inh 68, HIF-2a inh 52, TWEAK-Fn14 inh 90, Peg3 prom inh-1 77 | Peg3 prom inh-2 56 | Mdm2 MdmX conf 31 | HIF-2a inh conf inactive | HIF-1a counter 79
Cc1ccc2nc(-c3ccc4c(c3)OCCO4)cn2c1	KKLEB cytotox -85, TROY signal inh 78, HIF-2a inh 80, TWEAK-Fn14 inh 101, Peg3 prom inh-1 91 | Peg3 prom inh-2 93 | Mdm2 MdmX conf 94
COc1ccc2c(c1)C1(Nc3ccccc3-c3nc4ccccc4n31)C(=O)N2 (centres undefined)	none
COc1ccc(Cl)cc1NC(=O)c1cnc2sccn2c1=O	none
COc1ccc(CN(C)CC(=O)Nc2cccc(S(=O)(=O)N3CCCC3)c2)cc1F	none
c1cc2c(cc1C1=NNC(=NC3CC3)SC1)OCCO2	TROY signal inh 89, HIF-2a inh 86, TWEAK-Fn14 inh 104, Peg3 prom inh-1 93 | Peg3 prom inh-2 91 | Mdm2 MdmX conf 95 | HIF-2a inh conf 94 | HIF-1a counter 97
CCCC(=O)NC(c1ccc(C)cc1)c1ccc2cccnc2c1O (centres undefined)	Peg3 prom inh-1 63 | Peg3 prom inh-2 67 | Mdm2 MdmX conf 89
O=C(CNC(=O)c1ccccc1F)NCCN1C(=O)S/C(=C\c2ccc3c(c2)OCO3)C1=O	none
Cc1ccc2nc(NC(=O)c3ccccn3)sc2c1	KKLEB cytotox -67, TROY signal inh 86, HIF-2a inh 80, TWEAK-Fn14 inh 98, Peg3 prom inh-1 106 | Peg3 prom inh-2 96 | Mdm2 MdmX conf 102 | HIF-2a inh conf 89 | HIF-1a counter 80
O=C(Nc1cccc(Br)c1)c1ccc(CSc2ccccc2)cc1	none
Cc1ccccc1-c1nc(-c2ccccn2)no1	TROY signal inh 81, HIF-2a inh 60, TWEAK-Fn14 inh 97, Peg3 prom inh-1 63 | Peg3 prom inh-2 58 | HIF-2a inh conf 73 | HIF-1a counter 66
CC1(C(=O)O)CCN1C(=O)COc1ccc(Cl)cc1 (centres undefined)	none
Cc1c(NC(=O)COC(=O)c2cccc(F)c2)c(=O)n(-c2ccccc2)n1C	none
O=C(Cc1cccc(F)c1)N1CCOCC1	none
COc1ccc(-c2nc(-c3ccccn3)no2)cc1	KKLEB cytotox -80, TROY signal inh 83, HIF-2a inh 88, TWEAK-Fn14 inh 102, Peg3 prom inh-1 89 | Peg3 prom inh-2 86 | Mdm2 MdmX conf 96 | HIF-2a inh conf 95 | HIF-1a counter 98
O=C1CC(c2cccc(O)c2)Oc2ccccc21 (centres undefined)	none
